# Experimental data reported in the supplement of paper PMC13380429.
# Tested on: Vero E6 infected with SARS-CoV-2
# Experiment: inhibition of SARS-CoV-2 cytopathic effect; higher = more antiviral protection, active = above 15
# Settings: 48 h
Compound,inhibition of SARS-CoV-2 cytopathic effect (1 nM),inhibition of SARS-CoV-2 cytopathic effect (8.33 nM),inhibition of SARS-CoV-2 cytopathic effect (100 nM),inhibition of SARS-CoV-2 cytopathic effect (833.33 nM),inhibition of SARS-CoV-2 cytopathic effect (10000 nM)
O=C(N/N=C/c1ccc(O)c(O)c1)c1cc2ccccc2cc1O [dynasore],-1.99% (inactive),1.05% (inactive),-1.82% (inactive),-0.26% (inactive),0.04% (inactive)
O=C(O)CCNc1cc(N2CCc3ccccc3CC2)nc(-c2cccnc2)n1,0.26% (inactive),0.62% (inactive),1.71% (inactive),0.35% (inactive),-0.17% (inactive)
COC(=O)Nc1nc2cc(C(=O)c3cccs3)ccc2[nH]1 [nocodazole],2.2% (inactive),3.05% (inactive),0.53% (inactive),1.99% (inactive),-1.47% (inactive)
C[C@@H](NCCCc1cccc(C(F)(F)F)c1)c1cccc2ccccc12 [cinacalcet],1.8% (inactive),2.9% (inactive),0.77% (inactive),-2.27% (inactive),-3.52% (inactive)
CC(C)[C@H](CO)Nc1nc(Nc2ccc(C(=O)O)c(Cl)c2)c2ncn(C(C)C)c2n1 [purvalanol-B],11.3% (inactive),5.29% (inactive),0.04% (inactive),4.65% (inactive),-1.55% (inactive)
CC(N)Cc1ccc(O)cc1 (stereo not given) [hydroxyamphetamine],1.55% (inactive),-1.8% (inactive),2.28% (inactive),0.63% (inactive),1.86% (inactive)
CC(=O)Nc1ccccc1 [acetanilide],-1.3% (inactive),2.8% (inactive),1.67% (inactive),1.23% (inactive),0.69% (inactive)
c1ccc2c(c1)CCCC2C1=NCCN1 (stereo not given) [tetrahydrozoline],0.31% (inactive),-1.09% (inactive),2.06% (inactive),1.39% (inactive),0.27% (inactive)
CC(C)=CCC/C(C)=C/CC/C(C)=C/CCC(=O)OC/C=C(\C)CCC=C(C)C [geranyl-farnesylacetate],-0.32% (inactive),0.94% (inactive),-2.76% (inactive),0.87% (inactive),1.54% (inactive)
C[C@@H]1C[C@H]2[C@@H]3CCC4=CC(=O)C=C[C@]4(C)[C@@]3(Cl)[C@@H](O)C[C@]2(C)[C@@]1(OC(=O)c1ccco1)C(=O)CCl,-0.2% (inactive),-2.64% (inactive),-2.34% (inactive),-2.86% (inactive),3.12% (inactive)
c1cnc(N2CCN(Cc3ccc4c(c3)OCO4)CC2)nc1 [piribedil],-0.1% (inactive),15.4% (active),1.85% (inactive),-0.64% (inactive),0.85% (inactive)
CO[C@H]1CC[C@@H](C(=O)c2ccc3nc4c(cc3c2)CCCO4)CC1,-1.37% (inactive),0.02% (inactive),-1.45% (inactive),-0.98% (inactive),-2.81% (inactive)
